D2 antagonist = HTS Assay for Allosteric Antagonists of the Human D2 Dopamine Receptor: Primary Screen for Antagonists | D(2) dopamine receptor (Homo sapiens), P14416 | HEK293 TREx D2 cells, calcium flux, dopamine EC80 | inhibition, % at 10 µM | actives 2% (n = 340,000); in the data active = inhibition above about 30%; inactive = below that, where a call was filed; also: 0% is about no effect
Target sequence (P14416 whole entry, looked up): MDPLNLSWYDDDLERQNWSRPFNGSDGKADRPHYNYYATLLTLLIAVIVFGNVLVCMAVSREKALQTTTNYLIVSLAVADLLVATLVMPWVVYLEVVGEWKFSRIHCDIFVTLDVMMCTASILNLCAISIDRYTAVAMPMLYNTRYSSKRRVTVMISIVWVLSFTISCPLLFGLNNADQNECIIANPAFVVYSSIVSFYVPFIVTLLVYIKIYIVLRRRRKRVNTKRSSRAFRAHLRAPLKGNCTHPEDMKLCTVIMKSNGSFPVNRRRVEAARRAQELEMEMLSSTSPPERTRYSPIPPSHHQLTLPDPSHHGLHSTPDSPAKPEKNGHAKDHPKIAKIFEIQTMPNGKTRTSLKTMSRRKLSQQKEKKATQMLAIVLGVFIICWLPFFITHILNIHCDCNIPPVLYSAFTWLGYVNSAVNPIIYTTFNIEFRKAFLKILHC
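Tetracycline-induced HEK293 TREx cells expressing D2 receptor forced-coupled to calcium signalling, loaded with no-wash calcium dye. Compounds added and calcium flux read 180 s, then dopamine added at EC80 and read a further 180 s.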
D2 ag-1 = HTS Assay for Allosteric Agonists of the Human D2 Dopamine Receptor: Primary Screen for Agonists. activation, % at 2 µM. actives 0.53% (n = 340,000). D(2) dopamine receptor (Homo sapiens), P14416. HEK293 T-REx D2 cells, calcium flux agonist mode;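 active = activation over 3 SD above normal in the single-dose calcium agonist read, cut at about 30% in these data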; also: 0% is about no effect
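Agonism scored from kinetic calcium signal (1 read/sec, 180 s) following compound pin transfer, after a 10 s baseline. Cells: HEK293 Trex line expressing inducible D2 receptor coupled to calcium, dye-loaded after overnight culture at 30 C.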
D2 PAM-1 = HTS Assay for Positive Allosteric Modulators of the Human D2 Dopamine Receptor: Primary Screen for Potentiators; D(2) dopamine receptor (Homo sapiens), P14416; HEK293 T-REx D2, calcium flux, EC20 dopamine potentiation; potentiation, % at 10 µM; actives 0.34% (n = 340,000); AID 485347, 2010;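 active = potentiation over 3 SD above the plate norm, cut at about 30% in these data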; also: 0% is about no effect
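Cells plated with tetracycline inducer and held overnight at 30 C; calcium dye loaded 30–90 min at room temperature; baseline taken, compound added and read 180 s; EC20 dopamine then added and read 180 s.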
D2 PAM-2 = Beta-Arrestin HTS for Positive Allosteric Modulators of the Human D2 Dopamine Receptor: Potentiators; DiscoveRx D2 beta-arrestin cells, luminescence, 90 min; 100% = 57 uM dopamine signal; potentiation, % (no concentration beside the values); AID 624464, 2012; actives 0.23% (n = 360,000); D(2) dopamine receptor (Homo sapiens), P14416; in the data active = potentiation above about 50%; inconclusive = mostly about 30% to 49%
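D2 cells co-treated with compound plus 50 nM dopamine (EC20) for 90 min at 37 deg C to detect potentiation. Beta-arrestin recruitment was read as enzyme-fragment luminescence after 1 h at ambient temperature. Full response was set by 57 uM dopamine.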
Apoferritin bind = qHTS Assay for Identification of Novel General Anesthetics; apoferritin/1-aminoanthracene competitive binding, fluorescence; Potency, µM (top dose mostly 77.5 µM), for the others: top-dose activity change, negative = displacement, actives largely listed as inhibitors; actives 0.074% (n = 350,000); active = well fitted inhibition curve with a large enough effect; inconclusive = small, poorly fitted or top-dose-only effect; inactive = no such curve, though single readings can be large or run the other way; also: potency is read from the fitted curve at half-maximal effect; % is scaled to controls: 0 for no effect and ±100 for the full control effect; nearly all actives have a fitted effect of over 20% in size
Target sequence (P02791 2-175 limits assumed): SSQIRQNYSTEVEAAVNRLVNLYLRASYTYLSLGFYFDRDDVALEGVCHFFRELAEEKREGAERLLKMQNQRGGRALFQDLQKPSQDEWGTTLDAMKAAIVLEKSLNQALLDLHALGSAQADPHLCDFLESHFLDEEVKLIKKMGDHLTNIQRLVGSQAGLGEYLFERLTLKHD
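Concentration-response curves derived by four-parameter Hill fitting of normalized fluorescence, where compounds displaced 1-AMA from 10 uM horse apoferritin following a brief 10 min room-temperature incubation; propofol titration acted as positive control.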
D2 ag-2 = Beta-Arrestin HTS for Positive Allosteric Modulators of the Human D2 Dopamine Receptor: Agonists | D(2) dopamine receptor (Homo sapiens), P14416 | DiscoveRx PathHunter D2 beta-arrestin, luminescence, 90 min; 100% = 57 uM dopamine signal | activation, % (no concentration beside the values) | actives 0.084% (n = 360,000); in the data active = activation above about 40%; inconclusive = between about 15% and that limit
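DiscoveRx PathHunter D2 beta-arrestin cells (2,100/well) attached overnight, then compound-stimulated 90 min at 37 C in HBSS/10 mM HEPES/0.1% Tween-20 buffer; beta-galactosidase complementation read by luminescence after 1 h at ambient temperature. Dopamine 57 uM final (EC100) as control.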
Starred values were filed as active, the others as inactive; ? = inconclusive; . = not tested or not shown; [ ] = remark or other dose. The list is not random: actives were taken first. Their share in the collection is about 2.5%.

SMILES	D2 antagonist	D2 ag-1	D2 PAM-1	D2 PAM-2	Apoferritin bind	D2 ag-2
COC(=O)c1ccccc1NC(=O)c1cccn(Cc2cccc(Cl)c2)c1=O	.	1	12	.	-16%	.
COc1ccc(C2CN(C)CC2C(=O)c2ccc(F)cc2)cc1Cl (centres undefined)	69*	0	-35	-13	-10%	0
CSc1ccc(/C=C/c2nc3ccccc3c(=O)n2-c2cccc(Cl)c2C)cc1	.	1	-6	.	-17%	.
CCC1(Oc2ccccc2)C(=O)NC(=O)NC1=O	.	.	.	-7	.	3
CC1=C(N2CC2)C(=O)C(CO)=C(N2CC2)C1=O	.	.	.	-46	.	-17
CC(=O)c1ccc(OC(NC(=O)c2ccco2)C(Cl)(Cl)Cl)cc1 (centres undefined)	6	-1	32*	-1	?	-1
O=P(O)(Oc1ccccc1)c1ccccc1	.	.	.	-2	.	-5
CC(=NCCC1=CCCCC1)c1c(O)n(-c2ccccc2)c(=O)[nH]c1=O	31*	0	-9	-3	-1%	-5
CCCCCCN1CCN(c2ccccc2Cl)CC1	76*	4	-28	-11	-6%	2
CN(C)c1ccc(CN2CC=C(c3ccc(F)cc3)CC2)cc1	.	.	.	-19	-12%	-2
COc1ccccc1N1CCN(CCc2ccccc2)CC1	73*	1	-32	-7	-12%	0
CCN1CCN(c2ccc(N)c(C)c2)CC1	49*	0	-9	-12	-17%	-2
CCOC(=O)C(NC(=O)CC)(Nc1ccc(C(O)(C(=O)OCC)C(F)(F)F)cc1C)C(F)(F)F (centres undefined)	34*	-1	15	0	?	-4
O=c1cccc2n1CC1CC2CN(C(c2ccccc2)c2sc3ncnn3c2O)C1 (centres undefined)	32*	1	4	-1	8%	-2
CC[C@@H]1/C=C/C=C/C[C@H](C)[C@@H](O)[C@](C)(O)C(=O)[C@H](C)[C@@H](O)[C@H](C)C(=O)[C@H](C)[C@@H](O)[C@H](C)/C=C/C(=O)O[C@H]2[C@@H](C)[C@@H](CC1)O[C@@]1(CC[C@@H](C)[C@@H](C[C@H](C)O)O1)[C@@H]2C	.	.	.	.	-8%	.
Cc1nn(CC(C)C)c(Cl)c1C(=O)NC1CCCCC1	30*	0	2	22	.	-3
C[C@H]1CC[C@@H]2[C@@H](C)C(=O)O[C@H]3O[C@@]4(C)CC[C@H]1[C@@]32OO4	.	.	.	.	9%[29.3 µM]	.
CCOP(=O)(OCC)Oc1ccc2ccc(=O)oc2c1	.	.	.	.	-1%	.
Clc1ccc(OCC#CCN2CCOCC2)cc1	10	0	3	12	-5%	1
C[C@@H]1CC[C@H]2[C@@H](C)C(=O)O[C@@H]3O[C@@]4(C)CC[C@@H]1[C@]32OO4	3	0	10	64*	?	?
CC(C)[C@@]1(NC(=O)[C@@H]2C=C3c4cccc5[nH]cc(c45)C[C@H]3N(C)C2)O[C@@]2(O)[C@@H]3CCCN3C(=O)[C@H](Cc3ccccc3)N2C1=O	80*	64*	-29	.	20%	.
COc1ccc(N2CCN(Cc3nc4ccccc4[nH]3)CC2)cc1	27	1	-10	-8	-10%	3
CCCC1(CCC)C(=O)NC(=NCc2ccccc2)NC1=O	-9	-2	-1	-18	-8%	1
O=C(CN1CC=C(c2ccccc2)CC1)Nc1cc(Cl)ccc1Cl	.	.	.	-37	4%	-3
COc1ccccc1N1CCN(Cc2ccccc2F)CC1	81*	6	-27	5	3%	-1
SMILES	D2 antagonist	D2 ag-1	D2 PAM-1	D2 PAM-2	Apoferritin bind	D2 ag-2
OC1(c2ccc(F)cc2)CCNC1 (centres undefined)	86*	0	-7	-8	-5%	-4
CC(C)(C)NC(=O)C1CC2CCCCC2CN1 (centres undefined)	64*	1	3	1	-2%	-5
C1=C(c2c[nH]c3ccccc23)CCN(Cc2ccccc2)C1	70*	0	-21	6	-10%	-19
O=C(Nc1ccccc1)c1c(O)[nH]c(=O)[nH]c1=O	.	.	.	-16	.	-2
NCCc1c[nH]c2ccccc12	-14	0	-6	-60	-17%	-7
CN1CCC(OC(=O)C2c3ccccc3Oc3ccccc32)CC1	33*	1	-18	-34	-16%	-3
Cc1ccc(CN2C3CCCC2CC(NC(=O)Nc2cccc(F)c2)C3)cc1 (centres undefined)	75*	1	-28	-26	-18%	-2
CC(C)n1c(=O)c(C=Nc2ccc(Cl)cc2)c(O)n(Cc2ccco2)c1=O	-13	1	25	.	-19%	.
Cc1sc2ncn(CC(=O)N3CCC4(CC3)OCCO4)c(=O)c2c1C	10	0	30*	1	-13%	-2
Cc1cc(O)c(CN2CC=C(c3ccccc3)CC2)cc1C(C)C	75*	1	-26	-16	3%	-3
COc1ccc(N2C(=O)NC(=O)/C(=C/c3ccc(N4CCOCC4)cc3)C2=O)cc1	14	0	8	.	-9%	.
CCN1C(=O)CC(c2cccnc2)=Nc2ccccc21	31*	1	3	-10	-6%	1
Cc1ccc(S(=O)(=O)N(c2cc(Cl)c(O)c(Cl)c2)P(=O)(OC(C)C)OC(C)C)cc1	5	0	31*	-8	-11%	3
CCOC(=O)C1=C(NC(=S)NC(=O)c2ccccc2)c2ccccc2CC12CCCC2	-7	2	1	-10	-6%	-4
CCC(=O)c1cc(F)c(N2CCN(CC)CC2)cc1C	.	.	-7	-17	-16%	-2
O=C(CCCN1CCC2(CC1)C(=O)NCN2c1ccccc1)c1ccc(F)cc1	71*	76*	.	.	-1%	.
COc1ccccc1CN1CCNCC1	.	.	.	-21	.	-2
O=[N+]([O-])c1cccc(CCl)c1	0	0	-4	-30	.	-6
Cc1c(NC(NC(=O)CF)C(Cl)(Cl)Cl)c(=O)n(-c2ccccc2)n1C (centres undefined)	0	1	2	-10	-3%	3
O=C(Cc1ccc(Br)cc1)N1CCN(Cc2ccccc2)CC1	-1	-2	-3	-12	-4%	2
Cc1cccc(NC2=NCCCS2)c1C	38*	0	-10	-6	-7%	2

From PubChem
